# Source: PubChem BioAssay (NCATS)
# Results filed as inconclusive are left out. The source made the active and inactive calls. Calls follow the shape of the dose curve; as a rule, active = well fitted cell-killing curve with a large enough effect; inconclusive = small, poorly fitted or top-dose-only effect, or effect the other way; inactive = flat fitted curve, though single readings scatter.
# Test system: CAOV3
# Test: Primary qHTS to identify gynecologic anti-cancer compounds using libraries of approved drugs and bioactive compounds (AID 1345084); also: nearly all actives have a fitted effect of over 55% in size
# Conditions: Gynecologic cancer cell panel viability, ATPlite luminescence, 48 h; series mostly up to 57.5 µM; activity change, negative = cytotoxicity: at the top concentration
# Source text: National Center for Advancing Translational Sciences [NCATS] Assay Overview: Chemotherapeutic drug responses vary from cancer to cancer and from patient to patient. These variations could be caused by a number of factors including patient genomic background, tumor mutations, tumor heterogeneity, and aspects of drug treatment. Chemotherapeutic drug resistance is also a common issue and can lead to ineffective treatment and patient death. Here we have profiled the cell killing effects of thousands of compounds to characterize the responses in three gynecological cancers, identify cancer-selective compounds, and understand the diversity of responses to these compounds from pan-cancer suppressors to single cell line selective compounds. In this assay, we screened a 7,914 compound drug library that included approved drug and bioactive compounds in six ovarian, three cervical, and […] placental cancer cell lines using the ATPlite assay for cell viability. […] The cervical cancer cell lines included HeLa, Ca Ski, and C-33 A. The placental cancer cell lines included JEG-3. HEK 293T cells were used as the control cell line to determine the selectivity index. ATPlite is a luminescence based assay reliant on the conversion of a luciferase substrate to light in the presence of ATP. As a cytotoxic compound will suppress growth and decrease the number of cells, the concentration of ATP will decrease, and less light signal will be detected in the well.
# Assay Protocol Summary: 1,000 cells in 4 uL of media were dispensed into white, solid bottom 1536-well plates using a Multidrop Combi (Thermo Scientific). The Assay plates were incubated for 16 hours at 37 C with 5% CO2 in assay plates, followed by the addition of 23 nL of DMSO or drug dissolved in DMSO. Each compound was assayed in five concentrations (0.092, 0.46, 2.3, 11.5, and 57.5 uM), using the automated Wako 1536 Pin Tool workstation and incubated at 37 C with 5% CO2 48 hours. 4 uL of ATPlite, the ATP monitoring reagent, was then added to the each well of the assay plates using the Multidrop Combi reagent dispenser followed by incubation for 15 minutes at room temperature. The resulting luminescence was measured using the ViewLux plate reader.
# % is scaled to controls: 0 for no effect and ±100 for the full control effect; potency is read from the fitted curve at half-maximal effect.
SMILES,Potency,"activity change, negative = cytotoxicity"
CS(=O)(=O)c1ccc([C@@H](O)[C@@H](CF)NC(=O)C(Cl)Cl)cc1,inactive,
CC(=O)Nc1ccc(/C=N/NC(N)=S)cc1,,2.93% (inactive)
O=c1[nH]c(=O)c2[nH]c(=O)[nH]c2[nH]1,,6.78% [at 11.6 µM] (inactive)
CN1CCC[C@@H]1Cc1c[nH]c2ccc(CCS(=O)(=O)c3ccccc3)cc12,inactive,
CC[N+](CC)(CC)CCOc1ccc(/C=C/c2ccccc2)cc1,10 µM (active),
CCC(=O)Nc1ccc(O)cc1,,11.3% (inactive)
O=c1cc[nH]c(=S)[nH]1,,9.08% (inactive)
O=S(=O)(O)NC1CCCCC1,,2.33% (inactive)
NCCNCCNCCN,,-15.2% (inactive)
CCN(CC)CCSC(=O)C(c1ccccc1)c1ccccc1,,0.191% (inactive)
COc1ccccc1O,,0% [at 116 µM] (inactive)
CN(C)CCC=C1c2ccccc2CCc2ccccc21,,-15% (inactive)
[O-][n+]1cccc(CO)c1,,12.9% (inactive)
Nc1ccc(S(=O)(=O)Nc2ccc(Cl)nn2)cc1,,6.54% (inactive)
NC(=O)c1ncn([C@@H]2O[C@H](CO)[C@@H](O)[C@H]2O)c1N,,26% (inactive)
Oc1ccc(C(O)CNCCCCCCNCC(O)c2ccc(O)c(O)c2)cc1O (stereo not given),,-3.07% (inactive)
COC(=O)C1=C(C)NC(C)=C(C(=O)OC)C1c1ccccc1[N+](=O)[O-],,-6.44% (inactive)
CN(C)CC[C@@H](c1ccc(Cl)cc1)c1ccccn1,,0.218% (inactive)
O=C(O)[C@@H]1CSCN1,,5.6% (inactive)
O=c1cc(CO)occ1O,,12.7% (inactive)

SMILES,Potency,"activity change, negative = cytotoxicity"
CC[C@@]1(c2ccccc2)NC(=O)N(C)C1=O,,6.17% (inactive)
CCCOC(=O)c1ccccc1,,18.4% (inactive)
Cc1cc(C(C#N)c2ccc(Cl)cc2)c(Cl)cc1NC(=O)c1cc(I)cc(I)c1O (stereo not given),inactive,
NS(=O)(=O)c1cc2c(cc1C(F)(F)F)NC(Cc1ccccc1)NS2(=O)=O (stereo not given),,12% (inactive)
CC(C)(C)NCC(O)COc1ccc(NC(=O)NC2CCCCC2)cc1 (stereo not given),,20.7% (inactive)
OCC(O)CN1CCN(c2ccccc2)CC1 (stereo not given),inactive,
COc1ccc(Cl)cc1C(=O)NCCc1ccc(S(=O)(=O)NC(=O)NC2CCCCC2)cc1,inactive,
CC(=O)OCC(=O)[C@@]1(O)CC[C@H]2[C@@H]3CCC4=CC(=O)CC[C@]4(C)[C@H]3C(=O)C[C@@]21C,,-1.91% (inactive)
CC1=C(C/C=C(\C)CCC[C@H](C)CCC[C@H](C)CCCC(C)C)C(=O)c2ccccc2C1=O,,1.95% (inactive)
Nc1ncnc2c1ncn2[C@@H]1O[C@H](CO)[C@@H](O)[C@H]1O,,5.96% (inactive)
Nc1ccc(S(=O)(=O)Nc2ccccc2)cc1,,13.2% (inactive)
C[C@]12CC[C@@H]3c4ccc(O)cc4CC[C@H]3[C@@H]1CC[C@@H]2OC(=O)CCC1CCCC1,inactive,
CN(C)CCCO[C@@H]1[C@H]2OC(C)(C)O[C@H]2O[C@@H]1C(O)CO (stereo not given in full),,-18.8% (inactive)
O=C(O)c1ccccc1-c1ccc(C(F)(F)F)cc1,,6.82% (inactive)
NC(=O)N/N=C/c1ccc([N+](=O)[O-])o1,,-6.34% (inactive)
CC(C(O)c1ccc(O)cc1)N1CCC(Cc2ccccc2)CC1 (stereo not given),inactive,
NCCNCCNCCNCCN,,11.8% [at 11.6 µM] (inactive)
CC/C=C(\C(=O)N[C@@H]1C(=O)N2C(C(=O)OCOC(=O)C(C)(C)C)=C(COC(N)=O)CS[C@H]12)c1csc(N)n1,inactive,
C=CCn1c(=O)n([C@@H]2O[C@H](CO)[C@@H](O)[C@H]2O)c2nc(N)[nH]c(=O)c21,,11.1% (inactive)
OC[C@H]1O[C@@H](O[C@@H]2[C@@H](CO)O[C@](O)(CO)[C@H]2O)[C@H](O)[C@@H](O)[C@H]1O,,-5.06% (inactive)
